Test results published in PubChem BioAssay AID588719 (Southern Research Specialized Biocontainment Screening …, 2011).
About 920 (61%) of roughly 1,500 compounds were called active. So high a share suggests a set chosen from earlier hits. The list shows a part of the results. Results with a measured potency or affinity are listed apart. Values without a mark were called inactive. No rule for the calls is given here.

Assay: Vero 76 cell cytotoxicity, dose response, cytotoxicity control for VEEV inhibitor project (AID 588719)
Details: Vero 76 cells viability, cytotoxicity counter-screen; series mostly up to 25 µM; viability: at the top concentration

SMILES	viability
CCN1CCC(CNCc2cn(-c3ccc(OC)cc3)nc2-c2ccccc2Cl)C1 (centres undefined)	97.9%
Nc1ncnc(N2CCOCC2)n1	94.5%
O=C(COC(=O)c1ccc(O)cc1O)Nc1ccc2ccccc2c1	93%
CCOC(=O)C1(CCC(=O)OCc2ccccc2)CCCCC1=O (centres undefined)	97.2%
CCC(CC)N1CCN(Cc2nc3ccc([N+](=O)[O-])cc3c(=O)n2-c2ccccc2F)CC1	77%
OCCCNc1cc(-c2ccccc2)nc2cc(-c3ccc(F)cc3)nn12	73.2%
Cc1ccc(C)c(C2=NNC(=O)CC2)c1	93.6%
COc1cc2nc(N3CCNCC3)nc(N)c2cc1OC	76.1%
Cc1cccc(C(=O)OCC(=O)N2CCN(C(=O)c3ccco3)CC2)c1O	96.5%
COc1ccc(C(C)=NOC(=O)c2c(-c3ccccc3Cl)noc2C)cc1CN1CCOCC1	87.8%
OCC[n+]1c2ccccc2nc2ccc(N3CCOCC3)cc21	97.1%
CC(C)Oc1ccc(C(=O)CCN2CCOCC2)cc1	92.7%
Cc1c(C(O)CN2CCN(Cc3ccc4c(c3)OCO4)CC2)c2ccccc2n1C (centres undefined)	87.2%
Brc1ccc2[nH]c3c(c2c1)CCC3	83.3%
Cc1onc(-c2ccccc2)c1C(=O)NCc1ccc(F)cc1	85.7%
Cc1ccc(C)c(CN2CCC(CNC(=O)Nc3ccc(Br)cc3F)CC2)c1	80.7%
O=C1c2cc([N+](=O)[O-])cc3cc([N+](=O)[O-])cc(c23)C(=O)N1c1ccccn1	80.2%
CC(C)Cc1ccc(CN2CCCC(NC(=O)c3cccc(-n4cnnc4)c3)C2)cc1 (centres undefined)	77.4%
Nc1nc(C2CC2)c(Sc2sc(N)nc2C2CC2)s1	79.2%
COc1ccc(C[C@H]2CN3C(=NC[C@H]3C)N2CCNC(=O)CCC2CCCCC2)cc1	93.6%
O[C@H]1C[C@H](c2ccc(Cl)cc2)N(CC2CCCCC2)C[C@@H]1n1cc(-c2ccc(F)cc2)nn1	168%
Cc1ccc(NC(=S)NNC(=S)Nc2cccc(C(F)(F)F)c2)cc1	88.9%

SMILES	viability
CC(C)(C)c1ccc(C(=O)NC(=S)Nc2sc3c(c2C#N)CCC3)cc1	76.9%
CCOC(=O)C1=C(NC(=S)NC(=O)c2ccccc2)c2ccccc2CC1(C)C	82.3%
Cc1sc(NC(=S)NC(=O)c2ccc(C(C)(C)C)cc2)c(C#N)c1C	71.1%
ClCCn1cnc2c(SCc3ccccc3Cl)ncnc21	60.7%
Cc1cccc2sc(N(CCCN(C)C)C(=O)c3ccc4ncsc4c3)nc12	76.9%
CC1SCC(NC(=O)c2ccc(Cl)cc2)CS1 (centres undefined)	101%
Cc1cccc2c1NC1(CCCC1)CC2C (centres undefined)	90.3%
C/C(CCC12CC3CC(CC(C3)C1)C2)=N\NC(N)=S	86.5%
CC(=O)NNc1cc(C)nc(N)n1	90.7%
Cc1ccc(Cc2c(-c3ccc(C)cc3)nc3c4ccccc4ccn23)cc1	96.1%
Cc1cc(SC(C)C(=O)Nc2ncc(Cl)cc2Cl)nc2ccccc12 (centres undefined)	79.2%
COCCn1c(SC(C)C(=O)Nc2ncc(Cl)cc2Cl)nc2ccccc21 (centres undefined)	91.7%
O=C(CCCCN1CCCCC1)c1ccc2c(c1)Cc1ccccc1-2	76.1%
CCOC(=O)c1ccc(NC(=S)N(CCN(C)C)Cc2cccs2)cc1	74.1%
CCc1ccccc1Nc1nc(N)nc(COC(=O)c2cccn2C)n1	82.6%
COc1ccc(Nc2ccccc2N)cc1	78.8%
CCc1ccccc1Nc1nc(N)nc(COC(=O)CCC(=O)c2ccc(F)cc2)n1	88.4%
COc1ccc(OC)c(Nc2nc(NCCC(C)C)nc(N)c2[N+](=O)[O-])c1	80%
CCOC(=O)c1c(S(=O)(=O)N2CCC(C)CC2)c(C)n(C)c1C	100%
Cn1c(SCC(=O)c2ccccc2)nnc1-c1ccccn1	96.8%
O=C(Nc1ccccc1)N1CCN(C2c3ccccc3-c3ccccc32)CC1	87.6%
CCc1cc(C(=O)c2ccc(OC)cc2)c(NC(=O)CN2CCN(C)CC2)s1	72%

SMILES	viability
Cc1ccc(-c2nc(CCN3C(=O)c4ccccc4C3=O)cs2)cc1	101%
CCN(CC)c1ccc(S(=O)(=O)N2CCOCC2)cc1NC(=O)COC(=O)/C=C/c1ccc(C)o1	72.2%
CC(=O)N1CCC(C(=O)Nc2cc(S(=O)(=O)N3CCCCC3)ccc2C)CC1	94%
COCOCCn1cc(CN2CCS(=O)(=O)N(Cc3ccc(-c4ccc(F)nc4)cc3)C(CC(C)C)C2=O)nn1 (centres undefined)	79.3%
CN1CCN(c2ccc(-c3cccc(NC(=O)COc4ccc(Cl)cc4Cl)c3)nn2)CC1	89.2%
Cc1ccc(C(C[N+](=O)[O-])Sc2ccc(N)cc2)cc1 (centres undefined)	91.3%
COc1ccc(CCNc2cc(C)nc3c(-c4ccccc4)cnn23)cc1OC	75.9%
CCOC(=O)C1CCN(C(c2ccccn2)c2c(C)[nH]c3ccccc23)CC1 (centres undefined)	83.3%
O=c1[nH]c(-c2ccccn2)nc2sc(-c3ccccc3)cc12	44.6%
C=CCn1c(SCC(=O)c2cccs2)nc2sc(C)c(C)c2c1=O	70.5%
Cn1c(=O)c2[nH]c(CSCc3ccccc3)nc2n(C)c1=O	90.8%
Cc1ccc(CNc2ccc(O)cc2)cc1	93.9%
O=C(/C=C/c1ccc2c(c1)OCO2)c1ccccn1	88.9%
CN1C/C(=C\c2ccc(N3CCOCC3)cc2)C(=O)/C(=C/c2ccc(N3CCOCC3)cc2)C1	89.8%
Nc1cnn(C2OC(CO)C(O)C2O)c(=O)n1 (centres undefined)	76.1%
Cc1ccccc1Oc1ccc2c(c1)[C@@H]1C[C@H](N(C)C(=O)c3ccco3)[C@H]([C@H](C)O)C(=O)N1CC2	94%
CCOC(=O)c1oc2ccc(Br)cc2c1NC(=O)CN1CCN(C)CC1	71.7%
CCOc1ccc(-c2c(C(=O)N/N=C(\C)c3cccs3)nnn2-c2nonc2N)cc1	85.8%
Cc1nn(CC(=O)Nc2nccs2)c(C)c1[N+](=O)[O-]	101%
O=C1CCCCC1Nc1ccc2ccccc2c1 (centres undefined)	77.6%
CC(C)(C)C1CCC(=NNc2ccc(S(N)(=O)=O)cc2[N+](=O)[O-])CC1 (centres undefined)	75.6%
NC(=S)N/N=C/c1ccc(-c2ccc(SC(F)F)cc2)o1	85.5%

SMILES	viability
CCN1CCN(CCCNC(=O)c2cc3c(s2)-c2ccccc2OC3)CC1	72.1%
CCN(CC)CCCNC(=O)c1ccc2c(Cl)c3c(nc2c1)CCCC3	71.7%
CN1CCN(NC(=O)c2cc(-c3cccc(Cl)c3)nc3ccccc23)CC1	73.1%
O=C1CC(/C=C/c2ccc(Cl)cc2)=Nc2ccccc2N1	103%
CCOC(=O)c1c(CN2CCOCC2)n(-c2ccccc2)c2ccc(O)cc12	80.8%
O=C(NC1CCCCC1)c1ccc2ccccc2c1O	81.8%
CC(C)/C(C=O)=C(/NC1CCCCC1)c1ccccc1	86.3%
CN1c2ccccc2C(C)(C)C12CC(c1ccc(S(=O)(=O)N3CCCCC3)cc1)=NO2 (centres undefined)	78.2%
COc1ccc(OC)c2cc3ccccc3cc12	86%
O=C(O)CCc1ccc(-c2ccccc2)n1-c1ccc(C(=O)O)cc1	90.1%
COc1cccc(C#Cc2ccc3c(c2)O[C@H](CN(C)C)[C@@H](C)CN([C@@H](C)CO)S3(=O)=O)c1	99.8%
O=C(Cc1n[nH]c(=O)c2ccccc12)OCc1c(Cl)cccc1Cl	82.8%
CC(=O)c1c(O)c(C)c(O)c2c1OC1=Cc3c(c(C)nn3C)C(=O)C12C (centres undefined)	84%
Cc1onc(-c2ccc(Cl)cc2Cl)c1-c1csc(N/N=C/c2ccccc2Cl)n1	70.9%
Cc1cccc(NC(=O)CSc2cc(C)c(C#N)c3nc4ccccc4n23)c1	73.1%
CN(C)CCNC(=O)c1cc2sc3ccccc3c2s1	73.9%
C(=N\Nc1nncc2ccccc12)/c1ccccc1	86.1%
Cc1ccc2c(Cl)cc(Cl)c(O)c2n1	41.4%
CCOC(=O)c1c(-c2cccc3ccccc23)csc1NC(=O)C1C2CCC(O2)C1C(=O)O (centres undefined)	94.4%
CN(C)S(=O)(=O)c1cccc(C(=O)Nc2ccccc2C(=O)NC2CC2)c1	88.7%
CC(C)c1ccc(N=Cc2c(O)n(C3CC3)c(=S)[nH]c2=O)cc1	97.1%
CCOC(=O)CCCc1ccc(/C(C)=N/NC(N)=S)cc1	73.3%

SMILES	viability
CC(Sc1ccc(S(=O)(=O)N2CCOCC2)cn1)c1ccccc1Cl (centres undefined)	70.6%
CC(C)(C)c1cc[n+](C2=C([O-])c3ccccc3C(=O)/C2=N\S(=O)(=O)c2cccs2)cc1	74.5%
Cc1ccccc1NS(=O)(=O)c1ccc(C(=O)NCc2ccccc2CN2CCCC2)cc1	72.2%
O=C(CCCOc1ccc(Cl)cc1Cl)Nc1ccccc1C(=O)O	101%
O=C(Oc1oc(-c2ccco2)nc1C=Nc1ccc(Cl)cc1)c1ccco1	71.6%
CC1(C)Nc2ccccc2C(=O)N1c1ccc(Br)cc1	86.3%
COc1ccc(C/C(N)=N/OC(=O)c2cccs2)cc1	91.3%
NNC(=O)C1CCN(S(=O)(=O)c2ccc(Cl)cc2)CC1	86.3%
Cc1cc(O)c(-c2cc(C(=O)NCCc3ccc(S(N)(=O)=O)cc3)[nH]n2)cc1C	92.2%
Cc1cc(C)c2c(=O)n(CC(=O)NC3CCCC3)sc2n1	79.1%
Cc1cc(NC(=O)COC(=O)c2c(Cl)cccc2Cl)no1	83.3%
COc1ccc(-c2cc(C(=O)Nc3c(C)n(C)n(-c4ccccc4)c3=O)c3ccccc3n2)c(OC)c1	85%
COc1ccccc1/C=C/C(=O)c1ccccc1	79.3%
COc1ccc(C)c2sc(N(CCCN(C)C)C(=O)c3ccc4c(c3)OCCO4)nc12	71.3%
COC(=O)CCC1(C(N)=O)CCC(=O)c2ccccc21 (centres undefined)	94.8%
CC1(C)Cc2c(sc(NC(=O)COc3cccc4ccccc34)c2C#N)C(C)(C)N1	75.6%
OCCCNc1cc(-c2ccnc(Nc3cccc(Cl)c3)n2)ccn1	35.2%
CCCC(C)NC(=O)c1ccccc1SC (centres undefined)	94%
CC1(C)CCCN(Cc2c(O)ccc3c(=O)c(-c4nc5ccccc5s4)c(N)oc23)C1	73.8%
CCOC(=O)C1=NNC(=O)C1	89.4%
O=C(Nc1ccc(Cl)c(Cl)c1)Nc1ccccc1C(=O)O	86.6%
